FMDV inh: foot and mouth disease virus antiviral activity | FMDV antiviral cell-based qHTS | Potency, µM (top dose mostly 57.9 µM), inactives show at the highest dose activity change, negative = inhibition, usual class: inhibitors | actives 1.2% (n = 410,000); calls by dose curve; tested in HEK293T cells; note: read-out not given here; potency is the fitted concentration of half-maximal effect; nearly all actives have a fitted effect of over 45% in size
HCMV inh: inhibitors of human cytomegalovirus; activity change, negative = inhibition, % at 57.5 µM; HFF cells, HCMV-luciferase reporter, 72 h; stronger effect = lower value; actives 4.5% (n = 410,000); in the data active = activity change below about -60%; inconclusive = no clear call, values can overlap the other calls; inactive = above about -39%
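Compounds were evaluated in HFFs infected with an HCMV luciferase reporter virus (MOI 1 PFU/cell). Luciferase in lysates collected 72 h post infection served as the replication measure.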
Vaccinia Venus: inhibitors of vaccinia virus (Venus reporter) | AID 720580 | Potency, µM (doses to about 36.5 µM), for inactives: top-dose activity change, negative = inhibition, hits mostly inhibitors | Vaccinia virus Venus reporter expression, fluorescence | actives 0.46% (n = 330,000); calls by dose curve; tested in A549 cells; note: potency is the fitted concentration of half-maximal effect; nearly all actives have a fitted effect of over 30% in size
VACV mCherry inh: vaccinia inhibition (mCherry reporter). Vaccinia virus mCherry reporter infection, fluorescence. Potency, µM (doses to about 36.5 µM), for the others: top-dose activity change, negative = inhibition, actives largely listed as inhibitors. actives 0.63% (n = 310,000). AID 720579; calls by dose curve; tested in A549 cells; note: potency is the fitted concentration of half-maximal effect; nearly all actives have a fitted effect of over 35% in size
FBPA Giardia inh: blocks Giardia fructose-bisphosphate aldolase activity; purified Giardia FBPA; A8B2U2; actives 0.71% (n = 290,000); AID 2451; Potency, µM (series often up to 59.6 µM), for the others: at the highest dose activity, negative = inhibition, actives largely listed as inhibitors; note: potency is the fitted concentration of half-maximal effect; nearly all actives have a fitted effect of over 55% in size
Target sequence (A8B2U2 whole entry, looked up): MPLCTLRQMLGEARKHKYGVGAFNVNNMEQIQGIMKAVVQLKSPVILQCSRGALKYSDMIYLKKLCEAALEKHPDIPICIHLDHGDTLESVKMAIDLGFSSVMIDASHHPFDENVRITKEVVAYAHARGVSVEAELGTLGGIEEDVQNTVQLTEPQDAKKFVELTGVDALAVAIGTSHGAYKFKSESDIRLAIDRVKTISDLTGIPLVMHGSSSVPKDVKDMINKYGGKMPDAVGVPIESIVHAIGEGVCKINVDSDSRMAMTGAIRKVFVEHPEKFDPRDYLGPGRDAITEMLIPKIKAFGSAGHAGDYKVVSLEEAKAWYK
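Giardia FBPA (40 nM reagent) was preincubated 10 min at RT with compound (up to 57.5 uM final), then substrate plus GAPDH/TPI/NAD/arsenate coupling system with diaphorase/resazurin was added; resorufin fluorescence (525/598 nm) was read after 20 min.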
HCV inhibitor: blocks hepatitis C virus; Huh7.5.1 HCVcc-Cre infection, luciferase reporter, 44 h; Potency, µM (highest dose often 41.8 µM), for inactives: top-dose activity change, negative = inhibition, usual class: inhibitors; actives 3.4% (n = 340,000); note: potency is the fitted concentration of half-maximal effect
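1,000 cells/well; 4 h culture; + compound; + HCVcc-Cre (~0.5 moi); 44 h; luciferase substrate, RT 15 min; read 15 sec.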
* marks the source's active call; other numbers are inactive results; i = inactive; ? = inconclusive; . = no result shown; [ ] = dose if it differs, or a comment. This is a sample that favours compounds with a hit; in the whole collection about 7.5% have one here. Unless noted, calls come from the whole dose curve; as a rule, active = well fitted curve in the direction sought with a large enough effect; inconclusive = small, poorly fitted or top-dose-only effect, or another doubt; inactive = no such curve, though single readings can be large; an effect the other way counts as inactive or inconclusive. % is set by controls: 0 for no effect and ±100 for the full control effect.

SMILES | FMDV inh | HCMV inh | Vaccinia Venus | VACV mCherry inh | FBPA Giardia inh | HCV inhibitor
CCOc1ccc(CCNC(=O)CN2CCN(Cc3ccccc3F)C2=O)cc1OCC | 5.5% | -2.6 | -20.2% | -23.0% | -4.3% | 11.2µM*
COc1ccc(N(CC(=O)N/N=C/c2ccccc2F)S(=O)(=O)c2ccccc2)cc1 | 0.6% | -76.8* | -14.6% | -18.0% | -0.8% | ?
COc1ccc(NC(=O)CSc2nc(C)c3c(c2C#N)CCCC3)cc1 | -16.7% | ? | . | . | . | -28.7%
Cc1cccc(Cc2ccc3ncc(-c4cccc(C(N)=O)c4)n3n2)c1 | . | -72.0* | . | . | . | .
NC(=O)c1ccccc1OCC(=O)N1CCC(Cc2ccccc2)CC1 | 31.6µM* | -68.4* | . | . | . | 8.91µM*
COC(=O)c1c(OCc2ccccn2)cc(=O)n2c1CCN(C(=O)c1n[nH]c3c1CCCC3)CC2 | -10.5% | . | -8.4% | -14.7% | . | .
NC(=O)c1cccc(-c2ccc3c(c2)N(CC2CC2)C(=O)COC3)c1 | . | 30.2 | . | . | . | .
COc1cc2c(ccc3cc(OC)c(OC)c(O)c32)cc1O | -1.3% | -104.8* | -20.2% | -10.5% | -5.1% | ?
N#CC(=C(O)COC(=O)Cc1c[nH]c2ccccc12)c1nc2ccccc2[nH]1 | 11.7% | -6.4 | 13.0% | 4.0% | . | -23.7%
CSC1=C(C#N)C(c2ccc3c(c2)OCO3)C2=C(CCCC2=O)N1 (stereo not given) | -0.1% | ? | . | . | 2.1% | 8.4%
O=C(N/C(=C\c1ccc(Cl)cc1)C(=O)N1CCOCC1)c1ccc([N+](=O)[O-])cc1 | 0.0% | 54.6 | 1.4% | 1.9% | 11.6% | 5.6%
COc1ccc(Cl)cc1N1CC(C(=O)Nc2nccs2)CC1=O (stereo not given) | -10.9% | -67.4* | ? | . | 26.7% | ?
O=C(C1CCCCC1)N1CCN(c2ccnc3cc(Cl)ccc23)CC1 | 28.2µM* | -82.8* | -12.4% | -25.1% | 11.9% | ?
O=C(COc1ccc(Br)cc1)Nc1ccc(S(=O)(=O)Nc2ccccn2)cc1 | 42.4% | -70.2* | -24.8% | ? | . | -9.5%
CC(C)Oc1ccc(-c2cc(C(=O)NCCN3CCOCC3)c3ccccc3n2)cc1 | 11.4% | 94.6 | -2.2% | -4.9% | . | 10µM*
C=CCNC(=O)c1ccc(N(Cc2ccc(Cl)cc2)S(C)(=O)=O)cc1 | -8.6% | -20.3 | . | . | 19.4% | 4.8%
CCN(CC)c1ccc2cc(C(C)=O)c(=O)oc2c1 | 49.6% | 44.9 | -24.9% | ? | -1.3% | -22.1%
COc1ccc(OC)c2sc(N(CCCN(C)C)C(=O)c3ccc(S(=O)(=O)N4CCc5ccccc5C4)cc3)nc12 | . | . | . | . | . | 3.98µM*
O=C1C=Cc2cccc3ccc(O)c1c23 | 9.3% | -67.9* | -4.7% | -24.7% | . | ?
O=C1NCCOC(=O)[C@H](Cc2ccc(F)cc2)CC/C=C/C[C@@H]1CC(=O)N(CCO)Cc1ccccc1 | -27.3% | -35.3 | -25.6% | -27.9% | . | 7.7%
CN1CCN(c2ccc(NC(=O)c3sc4ccccc4c3Cl)cc2)CC1 | 0.6% | ? | -16.8% | -15.5% | 5.3% | ?
COC(=O)CCC(=O)OC1(C)C(=O)C2=CN(Cc3ccc4c(c3)OCO4)C(c3ccc(OC)cc3)=CC2=C(Br)C1=O (stereo not given) | -19.7% | . | -0.1% | -11.6% | -19.5%[12.9 µM] | 1.6%
COc1ccc(NC(=O)Cn2c(C)cc(=O)c3ccccc32)cc1 | ? | -79.8* | . | . | 0.1% | 7.08µM*
Cc1ccc(S(=O)(=O)N2CCC(C(=O)Nc3ccc(C(C)C)cc3)CC2)cc1 | 0.0% | 3.7 | . | . | . | 11.2µM*
CCOC(=O)c1c(C)[nH]c(C(C)=NNC(=O)Cn2nc(C)cc2C)c1C | -8.7% | -35.9 | . | . | . | ?
COc1ccccc1CCNC(=O)c1cc2c(=O)n3cccc(C)c3nc2n1C | -0.9% | ? | -6.5% | -3.7% | . | .
O=C(CS(=O)(=O)c1cccc2nsnc12)N1CCN(c2ccc(F)cc2)CC1 | -7.3% | -14.3 | -14.3% | -20.4% | . | .

From PubChem BioAssay
